According to publication PMC5540273 (PLoS ONE, 2017):

Columns and labels:
Settings in all cases: concentration: 1 μM, replicates: in singlicate; n = 1
[1] = test system: GRK4
[2] = test system: GRK7
[3] = test system: GSK3A
[4] = test system: GSK3B
[5] = test system: T1, HASPIN
T1 construct: gene GSG2

[6] = test system: HCK
[7] = test system: HIPK1
[8] = test system: HIPK2
[9] = test system: HIPK3
[10] = test system: HIPK4
[11] = test system: HPK1
[12] = test system: HUNK
[13] = test system: ICK
[14] = test system: IGF1R
[15] = test system: T2, IKK-alpha
T2 construct: gene CHUK

[16] = test system: T3, IKK-beta
T3 construct: gene IKBKB

[17] = test system: T4, IKK-epsilon
T4 construct: gene IKBKE

[18] = test system: INSRR
[19] = test system: INSR
[20] = test system: IRAK1
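Note: KINOMEscan kinase panel screen.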

Row | SMILES | %Inh [1] [%] | %Inh [2] [%] | %Inh [3] [%] | %Inh [4] [%] | %Inh [5] [%] | %Inh [6] [%] | %Inh [7] [%] | %Inh [8] [%] | %Inh [9] [%] | %Inh [10] [%] | %Inh [11] [%] | %Inh [12] [%] | %Inh [13] [%] | %Inh [14] [%] | %Inh [15] [%] | %Inh [16] [%] | %Inh [17] [%] | %Inh [18] [%] | %Inh [19] [%] | %Inh [20] [%]
1 | CCCCCc1nc2c(N)ncnc2n1CCCCC [SKF-97255] | 21 | 0 | 0 | 34 | 2 | 26 | 43 | 0 | 13 | 1 | 4 | 26 | 0 | 0 | 0 | 0 | 0 | 0 | 0 | 0
2 | O=c1cc(N2CCOCC2)nc2n(Cc3cccc(Cl)c3Cl)c(C3CC3)nn12 [GSK2358994] | 0 | 0 | 4 | 0 | 0 | 0 | 16 | 0 | 16 | 0 | 14 | 0 | 4 | 0 | 0 | 0 | 0 | 0 | 0 | 0
3 | COc1ccc(Nc2nccc(N3CCC(NC(=O)Nc4cccc(C(C)=O)c4)C3)n2)cc1 (stereo not shown) [GSK1379731] | 0 | 0 | 22 | 7 | 17 | 0 | 0 | 0 | 1 | 0 | 40 | 3 | 0 | 0 | 9 | 1 | 0 | 0 | 0 | 6
4 | COc1ccc(Nc2ncc(C#N)c(Nc3ccccc3C(N)=O)n2)cc1N1CCN(C)CC1.Cl [GSK1558669] | 96 | 46 | 99.8 | 99.8 | 88 | 98.8 | 100 | 98.8 | 99.8 | 89 | 96.4 | 0 | 97.6 | 99.6 | 97.8 | 88 | 93.8 | 100 | 99.9 | 99.8
5 | NCC(NC(=O)c1cc(-c2cn[nH]c2)c(-c2ccnc3[nH]ccc23)s1)c1ccccc1.O=C(O)C(F)(F)F.O=C(O)C(F)(F)F (stereo not shown) [GSK1325775] | 64 | 51 | 38 | 48 | 84 | 0 | 88 | 96.7 | 98.4 | 94.8 | 63 | 0 | 3 | 0 | 54 | 79 | 24 | 0 | 3 | 93.6
6 | COc1ccc(COc2cc(-n3cnc4ccccc43)sc2C(N)=O)cc1 [GSK1024304] | 1 | 0 | 14 | 0 | 0 | 0 | 18 | 18 | 21 | 8 | 45 | 14 | 0 | 8 | 0 | 17 | 0 | 0 | 13 | 0
7 | c1ccc(-c2cc(-c3c[nH]nc3-c3ccccn3)ccn2)cc1 [GW576604] | 0 | 0 | 11 | 0 | 16 | 0 | 0 | 0 | 15 | 6 | 25 | 16 | 0 | 19 | 0 | 0 | 0 | 0 | 2 | 7
8 | COc1cc2c(cc1OCCN1CCN(C)CC1)ncc1c3ccc(C#N)cc3[nH]c21 | 0 | 0 | 0 | 0 | 76 | 0 | 97.6 | 100 | 96 | 55 | 11 | 0 | 10 | 0 | 44 | 29 | 70 | 0 | 0 | 97.2
